Data from PubChem BioAssay.
The source made the active and inactive calls.

Experiments:
[1] = test system: PRMT1 (protein arginine N-methyltransferase 1); experiment: small molecules binding arginine methyltransferase PRMT1 – biochemical, small-molecule microarray, 635 nm fluorescence, primary screen (AID 1088); conditions: higher = more signal;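 further: binding of Prmt1 protein to compounds spotted on small-molecule microarray slides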
[2] = growth effects on S. cerevisiae YJM789 – YJM789 clinical isolate, OD600, 24 h, basal, primary screen (AID 1089); conditions: higher = more signal, called active from +8 up or from −8 down;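 further: growth of clinical yeast isolate S. cerevisiae YJM 789 seeded 1000 cells per well; test concentration not given here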
[3] = S. pombe growth modifiers, basal conditions – strain 972, OD600, 24 h, no modulator, primary screen (AID 1090);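 further: basal condition with compound alone and no growth modifier present; test concentration not given here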; conditions: S. pombe 972 growth, higher = more signal, called active from +8 up or from −8 down
[4] = budding yeast growth modifiers under rapamycin – strain BY4716, OD600, 96 h, primary screen (AID 1091); further: test concentration not given here; conditions: S. cerevisiae BY4716 + rapamycin, higher = more signal, called active from +8 up or from −8 down
[5] = target: Torsin-1A-interacting protein 2 (Homo sapiens) (UniProt Q8NFQ8); experiment: small molecules binding lysate-expressed LULL1 – cell lysate, human LULL1 lysate, 635/667 nm fluorescence, primary screen (AID 1092); conditions: small-molecule microarray, hLULL1 lysate binding, 635 nm fluorescence; higher = more signal;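 further: probe is lysate of COS7 cells overexpressing human LULL1; score merges per-feature 667 nm fluorescence with signal-to-noise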
[6] = optical density change of DRC41 E. coli – strain DRC41, OD650, 24 h, E. coli filamentation project, primary screen (AID 1093);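 further: MC1000 strain lacking acrAB efflux and sulA so SOS filamentation is blocked; test concentration not given here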; conditions: E. coli DRC41 growth, higher = more signal, called active from +8 up or from −8 down
[7] = probe aLefty2 binding to arrayed compounds – biochemical, biotinylated probe, 635/667 nm fluorescence, primary screen (AID 1094); conditions: small-molecule microarray, higher = more signal;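 further: score merges spot fluorescence near 667 nm with spot signal-to-noise ratio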
[8] = test system: Noggin (protein binding on small-molecule microarray); experiment: small molecules binding Noggin protein – biochemical, 635/667 nm fluorescence, primary screen (AID 1095); conditions: 635 nm fluorescence, higher = more signal;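 further: score merges 667 nm feature fluorescence with signal to noise over triplicate slides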
[9] = target: Neurogenic locus notch homolog protein 3 (Homo sapiens) (UniProt Q9UM47); experiment: small molecules binding NOTCH3 protein – biochemical, 635/667 nm fluorescence, primary screen (AID 1096); conditions: small-molecule microarray, 635 nm fluorescence, higher = more signal
[10] = probe aEGFR binding to arrayed compounds – biochemical, biotinylated probe, 635/667 nm fluorescence, primary screen (AID 1097); conditions: small-molecule microarray, higher = more signal;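 further: probe is a biotinylated anti-EGFR antibody binding compounds printed on slides; score combines fluorescence near 667 nm and signal to noise of each spot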

Chain of Neurogenic locus notch homolog protein 3 (Homo sapiens) (Q9UM47 whole entry, looked up): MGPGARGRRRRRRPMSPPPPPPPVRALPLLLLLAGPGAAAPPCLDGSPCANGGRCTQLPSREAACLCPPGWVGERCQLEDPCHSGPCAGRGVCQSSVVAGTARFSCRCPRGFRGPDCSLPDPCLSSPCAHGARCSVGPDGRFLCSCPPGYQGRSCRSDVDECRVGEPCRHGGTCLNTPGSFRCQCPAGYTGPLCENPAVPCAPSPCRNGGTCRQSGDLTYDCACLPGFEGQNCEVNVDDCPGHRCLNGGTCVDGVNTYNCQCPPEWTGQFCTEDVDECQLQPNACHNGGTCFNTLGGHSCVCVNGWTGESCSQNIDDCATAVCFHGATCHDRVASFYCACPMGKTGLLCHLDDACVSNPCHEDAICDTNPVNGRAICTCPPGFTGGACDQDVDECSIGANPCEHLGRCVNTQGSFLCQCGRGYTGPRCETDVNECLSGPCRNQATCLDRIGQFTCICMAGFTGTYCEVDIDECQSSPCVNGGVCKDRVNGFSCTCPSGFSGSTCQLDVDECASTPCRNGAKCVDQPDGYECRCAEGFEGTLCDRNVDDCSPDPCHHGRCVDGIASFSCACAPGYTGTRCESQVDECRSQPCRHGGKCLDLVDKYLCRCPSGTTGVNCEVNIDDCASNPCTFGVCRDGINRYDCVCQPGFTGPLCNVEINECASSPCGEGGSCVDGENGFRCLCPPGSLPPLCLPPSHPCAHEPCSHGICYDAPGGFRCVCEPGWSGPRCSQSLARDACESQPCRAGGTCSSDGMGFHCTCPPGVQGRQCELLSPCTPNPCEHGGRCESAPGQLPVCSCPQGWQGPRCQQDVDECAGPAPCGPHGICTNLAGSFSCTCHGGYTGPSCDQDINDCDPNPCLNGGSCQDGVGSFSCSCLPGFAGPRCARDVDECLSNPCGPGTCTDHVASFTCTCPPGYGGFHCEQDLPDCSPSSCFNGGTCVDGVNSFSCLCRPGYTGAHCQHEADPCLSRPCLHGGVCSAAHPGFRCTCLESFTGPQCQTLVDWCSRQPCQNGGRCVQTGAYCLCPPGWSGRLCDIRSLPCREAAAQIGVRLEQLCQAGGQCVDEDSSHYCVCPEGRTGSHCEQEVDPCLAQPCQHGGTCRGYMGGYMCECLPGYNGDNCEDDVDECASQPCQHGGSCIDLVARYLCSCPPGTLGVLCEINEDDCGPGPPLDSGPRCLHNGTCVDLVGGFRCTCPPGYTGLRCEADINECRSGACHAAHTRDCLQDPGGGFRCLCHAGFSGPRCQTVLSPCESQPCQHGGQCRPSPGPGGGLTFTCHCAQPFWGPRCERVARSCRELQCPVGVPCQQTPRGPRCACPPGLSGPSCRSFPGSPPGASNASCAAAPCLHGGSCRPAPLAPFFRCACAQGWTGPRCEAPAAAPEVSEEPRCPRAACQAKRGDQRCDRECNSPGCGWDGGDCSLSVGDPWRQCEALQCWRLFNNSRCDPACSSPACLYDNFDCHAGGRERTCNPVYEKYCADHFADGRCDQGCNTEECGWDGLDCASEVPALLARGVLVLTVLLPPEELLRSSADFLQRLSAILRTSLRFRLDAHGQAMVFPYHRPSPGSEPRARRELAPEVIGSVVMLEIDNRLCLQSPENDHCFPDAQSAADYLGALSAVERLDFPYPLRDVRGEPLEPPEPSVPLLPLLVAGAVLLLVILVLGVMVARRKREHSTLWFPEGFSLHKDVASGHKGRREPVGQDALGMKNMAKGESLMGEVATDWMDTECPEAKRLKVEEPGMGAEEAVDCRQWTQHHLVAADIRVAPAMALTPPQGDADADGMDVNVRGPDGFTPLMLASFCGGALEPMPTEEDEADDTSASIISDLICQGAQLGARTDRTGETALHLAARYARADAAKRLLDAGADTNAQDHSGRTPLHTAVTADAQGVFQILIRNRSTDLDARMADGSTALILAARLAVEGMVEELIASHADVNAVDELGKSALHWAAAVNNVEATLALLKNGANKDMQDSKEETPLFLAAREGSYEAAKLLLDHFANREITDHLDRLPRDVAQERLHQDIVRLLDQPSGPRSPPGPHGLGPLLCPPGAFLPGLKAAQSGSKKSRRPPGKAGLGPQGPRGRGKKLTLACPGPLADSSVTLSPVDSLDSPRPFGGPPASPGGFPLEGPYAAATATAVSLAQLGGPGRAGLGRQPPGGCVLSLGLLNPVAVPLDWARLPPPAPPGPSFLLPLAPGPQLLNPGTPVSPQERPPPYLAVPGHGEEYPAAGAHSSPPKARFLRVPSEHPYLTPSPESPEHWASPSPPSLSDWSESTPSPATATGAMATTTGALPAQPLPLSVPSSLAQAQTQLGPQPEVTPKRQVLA
Chain of Torsin-1A-interacting protein 2 (Homo sapiens) (Q8NFQ8 whole entry, looked up): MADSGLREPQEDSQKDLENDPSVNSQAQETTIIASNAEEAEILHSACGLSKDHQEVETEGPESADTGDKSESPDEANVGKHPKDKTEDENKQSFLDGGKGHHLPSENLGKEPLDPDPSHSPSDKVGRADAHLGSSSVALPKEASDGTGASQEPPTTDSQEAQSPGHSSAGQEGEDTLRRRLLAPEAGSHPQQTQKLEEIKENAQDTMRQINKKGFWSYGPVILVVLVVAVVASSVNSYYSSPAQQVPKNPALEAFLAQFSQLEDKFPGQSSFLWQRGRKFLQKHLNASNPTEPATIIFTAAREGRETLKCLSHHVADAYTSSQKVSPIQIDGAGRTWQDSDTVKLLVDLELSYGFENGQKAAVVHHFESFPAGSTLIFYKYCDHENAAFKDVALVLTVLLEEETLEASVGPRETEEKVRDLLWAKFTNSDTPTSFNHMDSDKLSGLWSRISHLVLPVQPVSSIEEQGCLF

Compound | composite z-score [1] | z-score [2] | z-score [3] | z-score [4] | composite z-score [5] | z-score [6] | composite z-score [7] | composite z-score [8] | composite z-score [9] | composite z-score [10]
CC(C)CNC(=O)[C@@]1(Cc2ccccc2I)c2ccccc2C(=O)N(C2CCCCC2)[C@H]1c1ccc(CO)cc1 | 1.57 | -1.32 (inactive) | -0.597 (inactive) | 0.153 (inactive) | 1.28 | -0.518 (inactive) | 0.164 | -0.235 | 0.497 | 0.0066
COCCOC(=O)N1C(=O)[C@@]2(c3cc(C#CCC(C(=O)OC)C(=O)OC)ccc31)[C@H](c1ccccc1OCCO)N1[C@H](c3ccccc3)[C@H](c3ccccc3)OC(=O)[C@H]1[C@@H]2C(=O)NC[C@H](O)c1ccccc1 | 1.54 | 1.78 (inactive) | 2.17 (inactive) | 5.84 (inactive) | 2.32 | -0.036 (inactive) | 0.032 | 1.62 | 1.05 | 0.379
C=CC[C@@]1(C(=O)NCCN2CCOCC2)N=C(c2ccc(OCCCO)cc2)O[C@@H]1c1ccccc1N=[N+]=[N-] | 0.513 | 0.658 (inactive) | -0.211 (inactive) | 0.408 (inactive) | 2.03 | -0.0403 (inactive) | 0.293 | 0.26 | -0.483 | 0.38
C=CCNC(=O)[C@H]1[C@@H]2C(=O)O[C@@H](c3ccccc3)[C@@H](c3ccccc3)N2[C@@H](c2ccccc2OCCO)[C@]12C(=O)Nc1ccc(C#CCCO)cc12 | -0.294 | 1.69 (inactive) | -0.648 (inactive) | 4.32 (inactive) | 2.24 | -0.462 (inactive) | -0.0617 | -0.76 | -0.104 | -0.0353
COC(=O)[C@@]1(Cc2ccc(OC)cc2)[C@H]2c3cc(C(=O)N(C)C)n(C)c3C[C@H]2CN1C(=O)c1ccccc1 | 1.4 | 0.116 (inactive) | -0.756 (inactive) | 9.05 (active) | 3.73 | -1.63 (inactive) | 0.654 | 0.727 | 1.02 | 0.382
[N-]=[N+]=NCc1ccccc1C[C@]1(C(N)=O)COC(c2ccc(OCCCO)cc2)=N1 | 0.945 | -4.72 (inactive) | -1.09 (inactive) | -1.19 (inactive) | 3.1 | 1.95 (inactive) | 0.0567 | -0.572 | 0.31 | 0.0641
COc1ccc(C#Cc2ccc3c(c2)[C@]2(C(=O)N3)[C@H](c3ccccc3OCCO)N3[C@H](c4ccccc4)[C@H](c4ccccc4)OC(=O)[C@H]3[C@@H]2C(=O)Nc2nc3ccccc3s2)cc1 | 1.54 | 2.95 (inactive) | 1.47 (inactive) | 0.871 (inactive) | 1.95 | 0.0309 (inactive) | 0 | 0.785 | 1.09 | -0.0549
COC(=O)[C@]1(CCC(=O)OC(C)(C)C)N=C(c2ccc(OCCCO)cc2)O[C@@H]1c1ccccc1CN=[N+]=[N-] | 1.52 | 0.339 (inactive) | 0.419 (inactive) | 15.2 (active) | 2.07 | -0.511 (inactive) | 0.271 | -0.146 | 0.51 | 0.124
C=C(CCCC)/C(=C/C[C@@H](OC(C)=O)c1ccc(OCCO)cc1)c1cnc2ccccc2c1 | 1.56 | 0.273 (inactive) | -1.44 (inactive) | -0.245 (inactive) | 2.01 | 0.796 (inactive) | -0.132 | 0.542 | 0.857 | 0.0507
COC(=O)[C@@]1(Cc2ccc(F)cc2)[C@H]2c3cc(C(=O)N(C)C)n(Cc4ccccc4)c3C[C@H]2CN1C(=O)c1ccccc1 | 0.964 | 0.428 (inactive) | 1.49 (inactive) | 3.85 (inactive) | 1.73 | -0.466 (inactive) | 0.318 | -0.004 | 1.14 | 0.0709
CC1CC/C=C\[C@H]2OC34C=CCN(C(C)(C)C)C(=O)[C@H]3N(C(C)CO)C(=O)[C@@H]4C2C(=O)O1 (stereo not given in full) | -0.282 | 0.214 (inactive) | -0.538 (inactive) | -0.0168 (inactive) | -0.656 | -0.434 (inactive) | -0.207 | 0.0449 | -0.454 | -0.27
Cc1ccc(S[C@]2(C(=O)NCCCN(C)C)CC(=O)N(Cc3ccccc3C(F)(F)F)[C@@H]2c2ccc(CO)cc2)cc1 | 0.486 | -0.339 (inactive) | -0.543 (inactive) | -0.914 (inactive) | 1.91 | 0.783 (inactive) | 0.0446 | -0.858 | -1.3 | -0.227
CCOC(=O)C[C@H]1[C@H](OC(=O)c2ccc(C(=O)c3ccccc3)cc2)[C@@H](NC(=O)c2ccccc2)c2cc(OCCCO)ccc2N1C(=O)Cc1ccc(OC)cc1 | 0.355 | 0.0572 (inactive) | -0.682 (inactive) | -0.0292 (inactive) | 0.84 | 0.0663 (inactive) | 0.0283 | 0.49 | 0.0805 | -0.142
O=C(NC1CC1)[C@@H]1c2ccccc2C(=O)N(Cc2ccccc2Cl)[C@H]1c1ccc(CO)cc1 | 1.54 | -2.17 (inactive) | -2.52 (inactive) | -1.66 (inactive) | 2.77 | 4.01 (inactive) | 0.161 | 1.02 | 1.11 | 0.0103
OCCCC1=CC(c2cccs2)N(Cc2cc3c(cc2Br)OCO3)CC1 (stereo not given) | 0.591 | -0.678 (inactive) | -1.05 (inactive) | -0.274 (inactive) | 1.17 | -0.414 (inactive) | 0 | 0.915 | 0.208 | -0.0304
C=C(CCCC)/C(=C/C[C@@H](OC(=O)c1ccncc1)c1ccc(OCCO)cc1)c1cc(C(=O)OC)ccc1OC | 1.53 | 0.594 (inactive) | 0.199 (inactive) | 0.279 (inactive) | 1.66 | 0.22 (inactive) | -0.166 | 0.874 | 0.975 | -0.12
O=C1C[C@@](C(=O)NCCN2CCOCC2)(c2ccc([N+](=O)[O-])cc2)[C@@H](c2ccc(CO)cc2I)N1CC12CC3CC(CC(C3)C1)C2 | 1.54 | -24.9 (active) | -5.93 (inactive) | 0.0788 (inactive) | 3.2 | -0.981 (inactive) | -0.112 | 1.2 | 1.08 | -0.0381
CCC[C@@H]1C[C@@]1(CCC)[C@@H](NS(=O)(=O)c1cccc2cccnc12)c1ccc(Cl)cc1 | 0.0685 | 0.788 (inactive) | 1.01 (inactive) | 0.478 (inactive) | 2.66 | -1.01 (inactive) | 0.0763 | -1.22 | 0.296 | -0.136
COc1ccc(CCNC(=O)[C@@]2(Sc3ccc(C)cc3)CC(=O)N(C(C)C)[C@@H]2c2ccc(CO)cc2I)cc1 | 0.163 | -0.971 (inactive) | -0.693 (inactive) | 0.706 (inactive) | 0.468 | -0.236 (inactive) | -0.183 | -0.778 | -0.343 | -0.189
COCCOC(=O)N1C(=O)[C@@]2(c3ccccc31)[C@H](c1ccccc1OCCO)N1[C@H](c3ccccc3)[C@H](c3ccccc3)OC(=O)[C@H]1[C@@H]2C(=O)N1CCN(c2ncccn2)CC1 | 1.54 | 1.68 (inactive) | 1.58 (inactive) | 8.88 (active) | 2.59 | 0.22 (inactive) | -0.0529 | 0.994 | 1.11 | -0.12
COc1ccccc1CN1C(=O)c2ccccc2[C@@H](C(=O)NC2CC2)[C@@H]1c1ccc(CO)cc1 | 1.54 | 0.827 (inactive) | -0.392 (inactive) | 0.344 (inactive) | 2.28 | 0.772 (inactive) | 0.488 | 1.47 | 1.06 | 0.194
CC#CC(=O)Oc1ccccc1C=CC(=O)OCC | 0.779 | -2.32 (inactive) | -15.4 (active) | -2.16 (inactive) | 1.33 | 0.316 (inactive) | -0.0549 | 0.664 | 0.225 | -0.0531
COc1cc2c(cc1OC)CN(C(=O)[C@@H]1[C@H]3C(=O)O[C@H](c4ccccc4)[C@H](c4ccccc4)N3[C@H](c3ccccc3OCCO)[C@@]13C(=O)Nc1ccc(C#CCCO)cc13)CC2 | 1.56 | 1.47 (inactive) | -1.3 (inactive) | 2.22 (inactive) | 3.02 | 1.15 (inactive) | -0.108 | 0.772 | 1.08 | -0.0624
COCCOC(=O)N1C(=O)[C@@]2(c3cc(C#CCNC(N)=O)ccc31)[C@H](C(=O)N1CCN(c3ncccn3)CC1)[C@H]1C(=O)O[C@H](c3ccccc3)[C@H](c3ccccc3)N1[C@@H]2c1ccc(OCCO)cc1 | 1.57 | 1.51 (inactive) | 0.383 (inactive) | 4.36 (inactive) | 2.34 | -0.351 (inactive) | 0.0158 | 0.707 | 1.1 | -0.0271
CN(C)CCCCCCNC(=O)[C@H]1C[C@H]2C(=O)N[C@@H](CCCCN)C(=O)N2[C@H]1c1cccc(OCCO)c1 | 1.56 | -0.871 (inactive) | -9.2 (active) | -0.622 (inactive) | 4.65 | -0.15 (inactive) | 1.76 | 2.06 | 1.01 | 1.12
C=CC[C@]1(C(=O)NCc2ccccc2)N=C(c2ccc(OCCCO)cc2)O[C@H]1c1ccccc1N=[N+]=[N-] | 1.22 | -1.33 (inactive) | 0.0342 (inactive) | 0.511 (inactive) | 3.24 | 0.73 (inactive) | 0.17 | 0.0073 | 1.11 | 0.0968
COc1cc2c(cc1OC)CN(C(=O)[C@H]1[C@@H]3C(=O)O[C@@H](c4ccccc4)[C@@H](c4ccccc4)N3[C@@H](c3ccc(O)cc3)[C@]13C(=O)Nc1ccc(C#CCCO)cc13)CC2 | 1.56 | 1 (inactive) | -0.0822 (inactive) | 1.91 (inactive) | 2.44 | 1.32 (inactive) | -0.145 | 0.837 | 0.434 | -0.152
C[N+](C)(C)CCCCCCNC(=O)[C@@H]1C[C@@H]2C(=O)N[C@@H](Cc3ccccc3)C(=O)N2[C@@H]1c1cccc(OCCO)c1 | 1.57 | -0.165 (inactive) | 0.297 (inactive) | -0.214 (inactive) | 2.87 | 1.02 (inactive) | 0.0235 | 1.82 | 1.09 | -0.0688
CCCCCCc1nc(-c2cc(C)c(OC)c(C)c2)cc2c1[Si](C(C)C)(C(C)C)OC2 | 1 | -0.389 (inactive) | -0.114 (inactive) | -0.264 (inactive) | -0.0784 | 0.344 (inactive) | -0.0575 | 0.187 | -0.129 | -0.0828
